Test [1] deals with Voltage-gated inwardly rectifying potassium channel KCNH2 (Homo sapiens) (UniProt Q12809). The experiment in a line: qHTS Assay for Small Molecule Inhibitors of the Human hERG Channel Activity (AID 588834).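 Note: lower thallium flux fluorescence means stronger hERG block; nearly all actives have a fitted effect of over 50% in size.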 Note: potency is the fitted concentration of half-maximal effect. Particulars: U2OS BacMam hERG, FluxOR thallium flux fluorescence; series mostly up to 46.1 µM. In outline: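 hERG block measured as reduced thallium-dye (FluxOR) fluorescence after stimulation buffer addition, read over 2 min. Cells were hERG-BacMam-transduced U2OS exposed to compound ~10 min […]; concentration-response fitted with Hill equation for AC50.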
Chain of Voltage-gated inwardly rectifying potassium channel KCNH2 (Homo sapiens) (Q12809 whole entry, looked up): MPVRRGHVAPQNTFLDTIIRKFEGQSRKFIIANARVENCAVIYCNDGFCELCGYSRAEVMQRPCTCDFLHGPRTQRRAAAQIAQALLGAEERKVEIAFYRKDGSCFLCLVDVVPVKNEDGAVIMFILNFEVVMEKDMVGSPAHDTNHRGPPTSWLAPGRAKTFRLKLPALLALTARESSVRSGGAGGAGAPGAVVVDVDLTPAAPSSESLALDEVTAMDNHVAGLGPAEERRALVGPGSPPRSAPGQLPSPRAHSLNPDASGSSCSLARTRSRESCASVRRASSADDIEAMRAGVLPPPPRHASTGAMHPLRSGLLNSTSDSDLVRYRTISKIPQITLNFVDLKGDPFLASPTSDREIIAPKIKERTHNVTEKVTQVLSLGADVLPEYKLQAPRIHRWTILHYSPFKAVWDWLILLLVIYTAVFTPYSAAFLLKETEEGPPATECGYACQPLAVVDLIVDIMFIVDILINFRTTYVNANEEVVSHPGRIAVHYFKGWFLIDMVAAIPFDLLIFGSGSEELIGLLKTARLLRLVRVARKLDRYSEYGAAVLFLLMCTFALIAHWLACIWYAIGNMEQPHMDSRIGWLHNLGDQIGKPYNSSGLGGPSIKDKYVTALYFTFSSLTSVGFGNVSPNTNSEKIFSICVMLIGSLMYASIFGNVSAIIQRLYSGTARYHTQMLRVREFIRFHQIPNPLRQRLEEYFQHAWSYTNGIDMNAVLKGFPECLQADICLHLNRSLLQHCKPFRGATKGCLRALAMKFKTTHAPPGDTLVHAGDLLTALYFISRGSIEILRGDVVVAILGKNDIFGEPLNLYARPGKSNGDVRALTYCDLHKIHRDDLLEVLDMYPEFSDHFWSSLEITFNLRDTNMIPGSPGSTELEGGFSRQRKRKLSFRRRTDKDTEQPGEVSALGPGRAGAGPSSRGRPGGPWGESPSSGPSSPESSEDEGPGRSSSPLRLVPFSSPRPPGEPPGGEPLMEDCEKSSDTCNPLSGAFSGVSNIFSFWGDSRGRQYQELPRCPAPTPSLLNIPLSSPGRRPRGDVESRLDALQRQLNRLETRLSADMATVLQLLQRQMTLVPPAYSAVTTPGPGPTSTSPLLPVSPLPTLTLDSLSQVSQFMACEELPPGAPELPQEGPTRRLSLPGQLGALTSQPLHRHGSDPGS

Test [2] addresses Luciferin 4-monooxygenase (Photinus pyralis) (UniProt P08659). The experiment in a line: Biochemical firefly luciferase enzyme assay for NPC (AID 624030).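 Note: purified P. pyralis luciferase at 10 nM with luciferin and ATP substrate; nearly all actives have a fitted effect of over 70% in size.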 Particulars: purified P. pyralis luciferase, luminescence, 5 min; series mostly up to 58.6 µM. The method in brief:
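Direct inhibition of firefly luciferase enzyme (10 nM final, 50 mM Tris Acetate) assessed by luminescence within 5 minutes. Percent activity scaled between DMSO and PTC124 positive control, with concentration-effect curves classified by fit quality and response.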

Inconclusive results are not listed. Where a call stands in place of a potency, no number is given. Calls of active or inactive are those of the source. Calls come from the whole dose curve; as a rule, active = well fitted inhibition curve with a large enough effect; inconclusive = small, poorly fitted or top-dose-only effect; inactive = flat fitted curve, though single readings scatter.

Chain of Luciferin 4-monooxygenase (Photinus pyralis) (P08659 whole entry, looked up): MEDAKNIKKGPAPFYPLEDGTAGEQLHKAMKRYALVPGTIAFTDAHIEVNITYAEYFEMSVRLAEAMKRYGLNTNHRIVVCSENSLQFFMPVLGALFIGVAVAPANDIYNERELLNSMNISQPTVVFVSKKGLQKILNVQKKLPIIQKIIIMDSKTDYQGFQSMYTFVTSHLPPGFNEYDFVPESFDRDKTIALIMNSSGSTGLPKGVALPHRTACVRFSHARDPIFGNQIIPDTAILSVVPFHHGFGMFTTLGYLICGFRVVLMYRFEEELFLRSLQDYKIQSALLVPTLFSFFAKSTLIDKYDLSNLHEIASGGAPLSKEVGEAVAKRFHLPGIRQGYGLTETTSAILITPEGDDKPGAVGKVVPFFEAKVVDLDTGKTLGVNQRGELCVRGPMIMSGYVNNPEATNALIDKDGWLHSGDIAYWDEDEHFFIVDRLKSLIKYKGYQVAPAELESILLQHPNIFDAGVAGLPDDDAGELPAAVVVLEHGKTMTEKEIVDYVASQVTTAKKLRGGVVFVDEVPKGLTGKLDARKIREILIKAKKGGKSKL

With `Cc1cccc(C(=O)O)c1O`, the Potency entry in test [1] and in test [2] was “inactive” in each case. Turning to `O=c1[nH]c2cc(C(F)(F)F)c(N3CCOCC3)cc2n(CP(=O)(O)O)c1=O`, the Potency result in test [1] and in test [2] was “inactive” each time.

As for `Cc1ccsc1C(=CCCN1CCC[C@@H](C(=O)O)C1)c1sccc1C`, the Potency result in test [1] and in test [2] was “inactive” in each case.

As to `CCCOC(=O)c1ccc(N)cc1`, the Potency entry in test [1] and in test [2] was “inactive” each time. On to `CC[N+](C)(CC)CCOC(=O)C1c2ccccc2Oc2ccccc21`, for which the Potency result in test [1] and in test [2] was “inactive” in each case. `NC(=O)CCCCC1CCSS1` (centres undefined): the Potency entry in test [1] and in test [2] was “inactive” in each case. On to `Cn1c(=O)c2c(ncn2CCO)n(C)c1=O`, for which the Potency entry in test [1] and in test [2] was “inactive” throughout. `OCc1ccc(Cl)cc1Cl`: the Potency result in test [1] and in test [2] was “inactive” in each case. Consider `CCOc1cc(NC(C)=O)ccc1C(=O)OC`, for which the Potency entry in test [1] and in test [2] was “inactive” each time.

As to `Cc1[nH]c(C)c(Cl)c(=O)c1Cl`, the Potency result in test [1] and in test [2] was “inactive” each time. In the case of `NCC1CCC(C(=O)Oc2ccc(CCC(=O)O)cc2)CC1` (centres undefined), the Potency entry in test [2] is “inactive”. For the molecule `CCN(CC)CCOC(=O)C(c1ccccc1)c1ccccc1`, in test [1], the Potency was 2000 nM (active). Further, the Potency entry in test [2] is “inactive”.

On to `NCc1ccc(S(N)(=O)=O)cc1`, for which, in test [2], the Potency result is “inactive”.

For the molecule `Cc1c(C)c2c(c(C)c1OC(=O)c1cccnc1)CC[C@@](C)(CCC[C@H](C)CCC[C@H](C)CCCC(C)C)O2`, the Potency entry in test [1] and in test [2] was “inactive” in each case.

Turning to `CC(C)CCCC(C)CCCC(C)CCCCC(C)CCCC(C)CCCC(C)C` (centres undefined), the Potency entry in test [1] and in test [2] was “inactive” in each case. For `NC(=O)c1ccc([N+](=O)[O-])cc1Cl`, the Potency entry in test [1] and in test [2] was “inactive” throughout. For `NNC(=O)CP(=O)(c1ccccc1)c1ccccc1`, the Potency result in test [1] and in test [2] was “inactive” in each case. Consider `Nc1ncnc2c1ncn2[C@@H]1O[C@H](COP(=O)(O)O)[C@@H](O)[C@H]1O`, for which the Potency result in test [1] and in test [2] was “inactive” each time.

(Values after PubChem BioAssay (NCATS).)
